Assay in all cases: qHTS profiling for inhibitors of Plasmodium falciparum proliferation (AID 504749); further: nearly all actives have a fitted effect of over 60% in size
Holding throughout (settings): P. falciparum in erythrocytes, SYBR Green DNA, 72 h; series mostly up to 28.7 µM

Assay [1] has as its system ATS95. The gist of the method:
(§1)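 Quantitative HTS: compounds pinned into medium, infected erythrocytes added (0.3% parasitemia, 2.5% hematocrit), 72 h culture at 37 C under 5% CO2. Saponin/Triton lysis with SYBR Green I, overnight RT, then fluorescence read.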

For assay [2], the system named is C2A. In a few lines: as §1
Assay [3] has as its system CP217. In a few lines:
as §1

The subject of assay [4] is CP237. In a few lines:
as §1

The test system of assay [5] is CP238. In a few lines:
as §1

The test system of assay [6] is CP250. In a few lines:
as §1

Assay [7] concerns CP252. In a few lines:
as §1

Assay [8] concerns CP256. The gist of the method: as §1
Assay [9] has as its system CP262. In a few lines: as §1
Assay [10] concerns CP265. In a few lines:
as §1

The test system of assay [11] is CP266. In a few lines:
as §1

Assay [12] deals with CP268. In a few lines: as §1
The subject of assay [13] is CP269. In a few lines:
as §1

Assay [14] relates to CP325. The gist of the method:
as §1

In assay [15] the test system is CP329. The gist of the method: as §1
Assay [16] deals with Dd2. In a few lines:
as §1

Assay [17] relates to ECU. The gist of the method:
as §1

For assay [18], the system named is GB4. The gist of the method: as §1
Assay [19] deals with P93_24. In a few lines: as §1
The test system of assay [20] is SC27B. The gist of the method:
as §1

Inconclusive results are not listed. Activity calls are given as the source filed them. The call rests on the fitted dose curve; in most records, active means well fitted inhibition curve with a large enough effect; inconclusive means small, poorly fitted or top-dose-only effect; inactive means flat fitted curve, though single readings scatter.
Potency means the concentration at half of the fitted maximal effect.

Consider `CC1(Cn2ccnn2)[C@H](C(=O)O)N2C(=O)C[C@H]2S1(=O)=O` (stereo not given in full), for which the Potency entry in [1], in assay [2], in [3], in [4], in assay [5] and in [6] was “inactive” each time. For the same molecule, the Potency entry in assay [7], in assay [8], in [9], in [10], in [11] and in [12] was “inactive” throughout. Also, the Potency entry in assay [13], in [14], in assay [15], in assay [16], in assay [17] and in [18] was “inactive” throughout. Besides, the Potency entry in assay [19] and in [20] was “inactive” throughout.
`OCCOC[C@H]1O[C@H](OCCO)[C@H](OCCO)[C@@H](OCCO)[C@@H]1OCCO` (tested in a mixture with another compound): the Potency result in assay [1], in assay [2], in assay [3], in assay [4], in [5] and in assay [6] was “inactive” throughout. Also, the Potency entry in assay [7], in [8], in assay [9], in [10], in [11] and in [12] was “inactive” in each case. Besides, the Potency result in assay [13], in assay [14], in assay [15], in [16], in assay [17] and in [18] was “inactive” throughout. The Potency entry in [19] and in assay [20] was “inactive” each time.
With `COc1cccc(OC)c1C(=O)NC1C(=O)N2C1SC(C)(C)C2C(=O)O` (stereo not given), the Potency result in [1], in [2], in [3], in assay [4], in assay [5] and in assay [6] was “inactive” throughout. Also, the Potency result in assay [7], in [8], in assay [9], in assay [10], in assay [11] and in assay [12] was “inactive” throughout. Further, the Potency entry in assay [13], in assay [14], in assay [15], in [16], in assay [17] and in [18] was “inactive” each time. Also, the Potency result in assay [19] and in [20] was “inactive” each time.
For the molecule `C=C[C@H]1CN2CCC1C[C@H]2[C@H](O)c1ccnc2ccc(OC)cc12` (stereo not given in full), the Potency in assay [1] is 794 nM (active); in assay [2], 1120 nM (active); in assay [3], 2820 nM (active); in assay [4], 1260 nM (active); in assay [5] it was 1580 nM (active); in assay [6], 1000 nM (active). For the same molecule, the Potency in assay [7] is 891 nM (active); in assay [8], 794 nM (active); in assay [9], 757 nM (active); in assay [10], 562 nM (active); in [11], 1900 nM (active); in assay [12], 1510 nM (active). Moreover, the Potency in assay [13] was 1510 nM (active); in [14], 1200 nM (active); in assay [15] it was 1690 nM (active); in [16] it was 891 nM (active); in assay [17], 251 nM (active); in [18], 301 nM (active). Besides, the Potency in [19] and in assay [20] was 1000 nM (active) in each case.
As for `NC[C@@H]1O[C@H](OC2[C@@H](CO)O[C@@H](OC3[C@H](O)[C@H](N)C[C@H](N)[C@H]3OC3O[C@H](CO)[C@@H](O)[C@H](O)[C@@H]3N)[C@H]2O)C(N)[C@H](O)[C@@H]1O` (stereo not given in full), the Potency entry in assay [1], in assay [2], in assay [3], in assay [4], in assay [5] and in [6] was “inactive” throughout. Further, the Potency result in [7], in assay [8], in assay [9], in [10], in [11] and in [12] was “inactive” each time. Also, the Potency result in [13], in [14], in assay [15], in [16], in assay [17] and in assay [18] was “inactive” in each case. For the same molecule, the Potency result in [19] and in assay [20] was “inactive” throughout.
As for `CCCCCCCCCCCC(=O)OCC(O)C1OCC(O)C1O` (stereo not given), the Potency result in assay [1], in assay [2], in assay [3], in [4], in assay [5] and in assay [6] was “inactive” throughout. Moreover, the Potency entry in [7], in [8], in [9], in assay [10], in assay [11] and in assay [12] was “inactive” each time. Further, the Potency result in assay [13], in [14], in assay [15], in assay [16], in assay [17] and in [18] was “inactive” each time. In addition, the Potency result in assay [19] and in assay [20] was “inactive” each time.

The values are drawn from PubChem BioAssay (NCATS).
